Assay results taken from the supplement of paper PMC7366291.
Counter-ions that a name gives are not always drawn. ± gives the standard deviation or the standard deviation of the averaged measurements.

Assays:
Details in all cases: 25 µM; exposure: 24-48 hpf
[1] = tested on: Danio rerio Tg(wt1b:EGFP) embryo, pronephros; assay: glomerular separation, fold change vs DMSO control; higher = glomeruli further apart (abnormal)
Method in brief: (§1)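 Each feature value is a fold change relative to the mean of same-day DMSO-treated embryos. Embryos of the Tg(wt1b:EGFP) zebrafish line, dechorionated, received 25 μM compound in 0.5% DMSO from 24 to 48 hpf at 28.5°C, in HEPES-buffered E3 with 0.003% PTU. Distances and angles were computed by a Fiji macro from 16 manually set reference points on maximum projections of dorsal pronephros images, and values beyond 2 SD of the feature mean were removed.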

[2] = tested on: Danio rerio Tg(wt1b:EGFP) embryo, pronephros; assay: glomerular width (mean of left and right), fold change vs DMSO control; higher = wider glomerulus
Method in brief: as §1

[3] = tested on: Danio rerio Tg(wt1b:EGFP) embryo, pronephros; assay: fraction of imaged embryos annotated as normal kidney; higher = less nephrotoxic; extreme values may be limits of the assay
Method in brief: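 The value given is the share of embryos in each treatment scored as having a normal kidney. To obtain it, dechorionated Tg(wt1b:EGFP) zebrafish embryos were treated from 24 to 48 hpf at 28.5°C with 25 μM compound in 0.5% DMSO, in 5 mM HEPES-buffered E3 with 0.003% PTU. Pronephroi were imaged by widefield fluorescence (470 nm, 10 z-slices), and every embryo was annotated by hand from maximum projections.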

[4] = tested on: Danio rerio Tg(wt1b:EGFP) embryo, pronephros; assay: pronephric angle neck segment to proximal convoluted tubule (mean of left and right), fold change vs DMSO control; higher = larger pronephric angle
Method in brief: as §1

| SMILES | glomerular separation [1] | glomerular width [2] | fraction of imaged embryos annotated as normal kidney [3] | pronephric angle neck segment [4] |
| --- | --- | --- | --- | --- |
| NC(=O)OCCCc1ccccc1 [Phenprobamate] | 0.999 ± 0.4 | 1.03 ± 0.022 | 0.75 | 1.01 ± 0.05 |
| CN1[C@@H]2C[C@@H](OC(=O)[C@H](CO)c3ccccc3)C[C@H]1[C@@H]1O[C@@H]12 [Scopolamine hydrochloride] | 0.986 ± 0.42 | 1.09 ± 0.054 | 0.833 | 0.984 ± 0.036 |
| CC(=O)O[C@H]1C[C@H](O[C@H]2[C@@H](O)C[C@H](O[C@H]3[C@@H](O)C[C@H](O[C@H]4CC[C@@]5(C)[C@H](CC[C@@H]6[C@@H]5C[C@@H](O)[C@]5(C)[C@@H](C7=CC(=O)OC7)CC[C@]65O)C4)O[C@@H]3C)O[C@@H]2C)O[C@H](C)[C@H]1O[C@@H]1O[C@H](CO)[C@@H](O)[C@H](O)[C@H]1O [Lanatoside C] | 1.4 ± 0.72 | 0.929 ± 0.065 | 0.917 | 1.01 ± 0.041 |
| CCCC(C)(COC(N)=O)COC(=O)NC(C)C (centres undefined) [Carisoprodol] | 0.877 ± 0.24 | 1.14 ± 0.026 | 1 | 0.938 ± 0.022 |
| CC(C)c1cccc(C(C)C)c1O [Propofol] | 0.693 ± 0.2 | 1.02 ± 0.021 | 0.75 | 1.02 ± 0.14 |
| Cc1cccc(C)c1NC1=NCCCS1 [Xylazine] | 0.757 ± 0.26 | 0.997 ± 0.018 | 0.833 | 0.966 ± 0.057 |
| CC(=O)OCC1=C(C(=O)O)N2C(=O)[C@@H](N)[C@H]2SC1 [Cephalosporanic acid, 7-amino] | 0.819 ± 0.17 | 1.136 ± 0.0094 | 1 | 0.977 ± 0.06 |
| C=CCC1(CC(C)C)C(=O)NC(=O)NC1=O [Butalbital] | 0.97 ± 0.31 | 1.1 ± 0.086 | 0.75 | 1.01 ± 0.11 |
| C[C@]12CCC(=O)C=C1C=C[C@@H]1[C@@H]2CC[C@@]2(C)[C@H]1CC[C@@]2(O)CCC(=O)O [Canrenoic acid potassium salt] | 1.07 ± 0.36 | 1.03 ± 0.033 | 0.455 | 0.97 ± 0.046 |
| COc1ccc(OC)c(C(O)C(C)N)c1 (centres undefined) [Methoxamine hydrochloride] | 0.886 ± 0.22 | 0.9725 ± 0.0077 | 0.75 | 0.976 ± 0.021 |
| CCN[C@@H](C)Cc1cccc(C(F)(F)F)c1 [Dexfenfluramine hydrochloride] | 0.736 ± 0.23 | 1.04 ± 0.037 | 0.917 | 1.01 ± 0.03 |
| CC(C)C[C@H](CN)CC(=O)O [Pregabalin] | 1.1 ± 0.25 | 0.9518 ± 0.0028 | 0.917 | 1.03 ± 0.03 |
| NC(=O)CN1CCCC1=O [Piracetam] | 0.815 ± 0.17 | 1.08 ± 0.032 | 0.917 | 0.914 ± 0.051 |
| C[C@]12CCC(=O)C=C1CC[C@@H]1[C@@H]2C(=O)C[C@]2(C)C(=O)CC[C@@H]12 [Adrenosterone] | 0.651 ± 0.16 | 1.005 ± 0.0024 | 1 | 0.958 ± 0.021 |
| COc1cc2c(c(OC)c1OC)-c1ccc(OC)c(=O)cc1[C@@H](NC(C)=O)CC2 [Colchicine] | 1.2 ± 0.47 | 0.827 ± 0.047 | 0.667 | 1.06 ± 0.044 |
| O[C@@H]1CCCC[C@H]1N1CCC(c2ccccc2)CC1 [L(-)-vesamicol hydrochloride] | 1.01 ± 0.55 | 0.955 ± 0.032 | 0.917 | 1.01 ± 0.075 |
